Hits are enriched below; roughly 21% of the tested compounds scored in any of these assays.
Pf growth 96h: inhibits malaria parasite growth, 96 h. AID 504834. P. falciparum luciferase reporter growth, 96 h. 320,000 compounds, 6.9% hits. Potency, µM (doses to about 28.7 µM), inactives show at the top dose activity change, negative = inhibition, most hits filed as inhibitors; also: potency is read from the fitted curve at half-maximal effect; % is scaled to controls: 0 for no effect and ±100 for the full control effect
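Cell-based qHTS: luciferase-tagged P. falciparum in erythrocytes (2% hematocrit, 0.05% parasitemia final) incubated with compounds for 96 hours, 37 C, 5% CO2; luciferase detection reagent then added and luminescence measured.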
Cycloheximide cs: counter-screen for Shiga toxin inhibitors: cycloheximide protein synthesis inhibition. AID 2314. max response, %. cell reporter, cycloheximide protein synthesis inhibition counterscreen. 300,000 compounds, 12% hits; in the data active = max response mostly above about 13%, no sharp cut-off; inactive = mostly below about 14%; also: read at 38.3 µM for the half of the compounds with a filed dose; 0% is about no effect
NS1 function inh: inhibitors of influenza NS1 protein function; Potency, µM (top dose mostly 46.1 µM), without a hit: top-dose activity, positive = more growth; 270,000 compounds, 0.4% hits; calls by dose curve; also: potency is read from the fitted curve at half-maximal effect; actives are rising curves; nearly all actives have a fitted effect of over 50% in size
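OD600 was taken as the measure of yeast growth restored by compound in an NS1-expressing S. cerevisiae strain. Cells had been washed out of glucose medium and diluted 1:100 into galactose -URA medium, pH 6.0.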
SARS PLP yeast: blocks SARS-CoV papain-like protease in a yeast assay. 330,000 compounds, 0.19% hits. Potency, µM (titrated, usually from 32.9 µM), for the others: top-dose activity, positive = growth rescue, usual class: activators. S. cerevisiae expressing SARS-CoV PLpro, growth rescue. AID 485353; calls by dose curve; also: potency is read from the fitted curve at half-maximal effect; 0% is about no effect; nearly all actives have a fitted effect of over 55% in size
Shiga inhibitor: inhibitors of Shiga toxin in Vero cells; Vero cells, Shiga toxin protein synthesis inhibition reporter; inhibition, % at 38.7 µM; 290,000 compounds, 9.2% hits; AID 2315; in the data active = inhibition mostly above about 28%, no sharp cut-off; inactive = mostly below about 43%; also: 0% is about no effect
Pf growth 48h: P. falciparum growth inhibition at 48 hours (one generation) | P. falciparum luciferase growth in erythrocytes, 48 h | Potency, µM (series often up to 28.7 µM), for inactives: at the top dose activity change, negative = inhibition, hits mostly inhibitors | 310,000 compounds, 5.9% hits | AID 504832; also: potency is read from the fitted curve at half-maximal effect; % is scaled to controls: 0 for no effect and ±100 for the full control effect
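A one-generation exposure of luciferase-tagged malaria parasites in RPMI 1640/Albumax erythrocyte culture, 37 C and 5% CO2. Inhibition is inferred from decreased luminescence after adding detection reagent.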
The depositor's hits bear a star; ? = inconclusive; . = no result given; + = active, no number; [ ] = remark or other dose. Unless noted, calls follow the shape of the dose curve; as a rule, active = well fitted inhibition curve with a large enough effect; inconclusive = small, poorly fitted or top-dose-only effect, or another doubt; inactive = no such curve, though single readings can be large or run the other way.

SMILES	Pf growth 96h	Cycloheximide cs	NS1 function inh	SARS PLP yeast	Shiga inhibitor	Pf growth 48h
CC1(C)CC2CC(C)(CN2C(=O)COC(=O)c2ccc(Cl)c(N)c2)C1 (stereo not drawn)	17%	-6	1%	-2%	-8	.
Cn1c(NC(=O)/C=C\c2ccccc2)cc(=O)n(C)c1=O	77%	36*	.	1%	80*	113%
CC(NC(=O)c1cc(S(=O)(=O)N(C)C)ccc1Cl)c1ccc(-n2ccnc2)cc1 (stereo not drawn)	-20%	-4	7%	3%	-32	-15%
COC(=O)Cc1nc(Nc2ccccc2)sc1C	42%	12*	-47%	-6%	10	17%
O=C(Nc1ccc(Br)cc1)c1cccc(-n2cnnn2)c1	?	8	12%	.	29	-94%
CCOC(=O)CCSc1nc(C)c2cc(C)ccc2n1	138%	30*	-79%	-11%	75*	.
O=C(NCC(=O)N1CCCCC1)c1sc2ccccc2c1Cl	17%	.	.	-10%	.	-10%
COc1ccccc1C(CNC(=O)C1CC(=O)N(Cc2ccc(C)cc2)C1)N1CCCC1 (stereo not drawn)	8%	.	.	-2%	.	2%
COc1cccc(-c2onc3ccc(C(=O)/C=C/N(C)C)cc23)c1	?	3	14%	-3%	-4	?
CC(c1ccon1)N(C)Cc1cn[nH]c1-c1ccc(-c2ccccc2)cc1 (stereo not drawn)	-8%	15	0%	-2%	73*	-6%
CCOC(=O)c1ccc(NC(=S)NCc2ccco2)cc1	-15%	14	-7%	-2%	63*	0%
C/C(=N\NC(=O)c1ccc(F)cc1)c1ccc(NC(=O)Cc2ccccc2)cc1	?	41*	4%	0%	90*	12%
C/C(=N\NC(=S)NCc1ccccc1)c1ccccc1F	-28%	23	.	23%	46*	?
CCN(CC)S(=O)(=O)c1cc(C(=O)OCC(=O)c2ccc3c(c2)NC(=O)CO3)ccc1F	.	-2	-16%	-6%	5	?
O=C(Nc1ccc2c(c1)OCO2)c1ccc2c(c1)OCO2	393%	40*	1%	-17%	67*	275%
C=CCNC(=O)c1cnn(-c2ccccc2)c1-c1ccccc1	?	-3	1%	13%	17	6%
N#C/C(=C/c1ccc(N2CCCCC2)cc1)c1cccc(F)c1	0%	36*	-11%	-16%	25	35%
COc1ccc(C2CC(c3ccc(C)cc3)=NN2C(=O)c2ccccc2)cc1 (stereo not drawn)	?	2	-1%	-3%	-6	?
Cc1cccc(NC(=O)CCSc2nncn2C)c1	5%	-2	7%	-14%	15	33%
O=C(OCCN1CCN(C2=NS(=O)(=O)c3ccccc32)CC1)c1ccccc1F	?	-2	15%	9%	-2	-13%
CC1CCN(C(=O)c2ccccc2SCC(=O)NCC2CCCCC2)CC1	?	.	.	0%	.	?
O=C(CNC(=O)c1ccc(S(=O)(=O)N2CCCCC2)cc1)N/N=C/c1ccco1	29%	-2	5%	1%	-11	?
COc1cc(/C=N/NC(=O)c2ccccc2Cl)ccc1Oc1ccc([N+](=O)[O-])cn1	?	-3	.	-1%	-3	-18%
CC(O)CNc1ncnc2cc(-c3ccc(F)cc3)sc12 (stereo not drawn)	-14%	15*	1%	-1%	79*	41%
Cc1ccc(S(=O)(=O)N2CCCCC2)cc1C(=O)N(CCc1ccccc1)Cc1ccccc1	9.3µM*	.	.	-4%	.	13µM*
SMILES	Pf growth 96h	Cycloheximide cs	NS1 function inh	SARS PLP yeast	Shiga inhibitor	Pf growth 48h
O=C(CCN1C(=O)c2ccccc2S1(=O)=O)NCc1ccco1	12µM*	-1	4%	-4%	-33	18%
CC(=O)NC(Cc1c[nH]c2ccccc12)C(=O)NCCc1ccccn1 (stereo not drawn)	24%	-4	10%	3%	2	21%
COc1ccc(CN2CC[C@@H](N3CCOCC3)[C@H](O)C2)cc1F	?	-2	4%	0%	17	1%
O=C(CN1CCOCC1)NCc1cc([N+](=O)[O-])ccc1O	?	-2	-8%	1%	.	-2%
Cc1cc(=O)[nH]c(S/C=C/c2ccccc2)n1	2%	28*	-38%	-12%	58*	56%
CN(Cc1ccccc1)C(=S)NC(=O)C1CCCCC1	?	28*	2%	-40%	46	4%
COc1ccc(/C=C(/NC(=O)c2ccccc2Cl)C(=O)NCCCC(=O)O)cc1	0%	-2	6%	0%	-7	4%
Cc1ccc(C)c(OCc2cc(C(=O)N(C)Cc3nccn3C)no2)c1	13%	30	-8%	-5%	39	-17%
CC[C@H](C)[C@H](NC(=O)[C@@H]1CCCN1C(=O)[C@H](Cc1cnc[nH]1)NC(=O)[C@@H](NC(=O)[C@H](Cc1ccc(O)cc1)NC(=O)[C@@H](NC(=O)[C@H](CCCN=C(N)N)NC(=O)CNC)C(C)C)[C@@H](C)CC)C(=O)O	.	-11	.	.	-5	.
CCN(CC(=O)Nc1ccc(OC)cc1)CC(=O)Nc1sc2c(c1C(=O)OC)CCCC2	-70%	.	.	-4%	.	?
C=C(C)Cc1c(C)c(C#N)c2nc3ccccc3n2c1N1CCCCC1	?	-2	-2%	5%	-16	.
Cc1cc(C(=O)CSc2nnc(-c3cccnc3)n2-c2ccccc2F)c(C)n1C	193%[5.75 µM]	-1	?	2%	-5	?
CCCS(=O)(=O)N1CCC(Cc2ccc(OC)cc2)(C(=O)OCC)CC1	1%	20*	-6%	-1%	19	9%
CN1C(=O)SC(Nc2ccccc2C(=O)O)C1=O (stereo not drawn)	1.3µM*	-2	-7%	4%	1	6%
CSc1ccccc1OCc1cc(C(=O)NCC(C)(C)N2CCOCC2)no1	?	8	-7%	1%	55	?
Cc1cc(=O)[nH]c(SCc2ccccc2)n1	3%	2	10%	6%	0	12µM*
CCN(CC)C(=O)/C(C#N)=C/c1cc(O)c(O)c([N+](=O)[O-])c1	?	.	.	.	.	-29%
Cc1cc(C)nc(NS(=O)(=O)c2ccc(NC(=O)C3(c4ccc([N+](=O)[O-])cc4)CCCC3)cc2)n1	9.3µM*	1	8%	20%	-12	10%
CC(=O)NCCc1nc2cc(NC(=O)c3ccccc3C)ccc2n1C	?	-3	16%	2%	7	-1%
COc1cccc(-c2nnc(-c3ccco3)o2)c1	222%	60*	-6%	-28%	+	292%
COc1cc(NC(=O)c2ccccc2[N+](=O)[O-])ccc1NC(=O)C(C)C	9.3µM*	-3	-2%	-3%	-6	7%
CCn1cc(C(=O)NC2CCCCC2C)c(=O)c2ccc(C)nc21 (stereo not drawn)	12µM*	-3	-35%	.	-3	1%
O=C(Cc1ccccc1)NC(NC(=S)Nc1cc(Cl)ccc1Cl)C(Cl)(Cl)Cl (stereo not drawn)	13%	-3	8%	-8%	-8	?
CCN(CCn1cccn1)C(=O)CCc1nnc(-c2ccc3c(c2)OCO3)o1	?	-1	3%	1%	41	20%

Assay outcomes (PubChem BioAssay)
